Reference: PMC12136788
Whole data set: some 5,800 sequences, median “enrichment r” near 0.68, cut for the highest 2% near 11. The full list was thinned out, with the highest values kept by preference.

T1: UNK ZnF1-6 (called full-length) (human, UniProt Q9C0B0 30-357)
T1 sequence: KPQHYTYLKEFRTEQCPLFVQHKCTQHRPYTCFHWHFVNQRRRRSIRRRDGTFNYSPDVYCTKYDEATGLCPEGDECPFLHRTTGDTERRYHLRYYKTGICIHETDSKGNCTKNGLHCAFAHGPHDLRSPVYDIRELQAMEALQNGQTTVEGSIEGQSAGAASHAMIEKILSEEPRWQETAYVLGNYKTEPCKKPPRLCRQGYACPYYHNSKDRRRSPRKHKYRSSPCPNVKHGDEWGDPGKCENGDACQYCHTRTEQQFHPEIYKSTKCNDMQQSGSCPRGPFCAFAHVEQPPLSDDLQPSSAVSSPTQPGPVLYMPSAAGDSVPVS

B1: chr11:118750849:118750950:-|3pUTR|ENSG00000110367|msi1|FALSE|unique (ssRNA)
RNA: GGGAGUUCUACAGUCCGACGAUCAUUCUAGAAAGUACUUUGGCCUCGUGCUGUAGAGAGCAGAUUUCUAUGGUACCCUGUGUUAGUAAAGGGGCCCAGAAAUCUGGGAUGUACUGUUUGCUGCCACACUGUCUCAUCUAGUACCAACAGAGGAUUGAGCAUCA
B2: ENSG00000198589:be:win_8001|CDS|ENSG00000198589|bound_else_gene|NA|bound_elsewhere_windowed (ssRNA)
RNA: GGGAGUUCUACAGUCCGACGAUCUGGAGAUAACCCAGGCAGUGAGACUGCUGCUCCUCGGGCCAUUUUGACCGGCCAUGACUAUGAGGUCACAUGUGCUGCGGUGUGUGCGGAGCUAGGCCUGGUGUUGAGUGGUUCACAAGACAACAGAGGAUUGAGCAUCA
B3: chr2:231108229:231108516:-|three_prime_utr|ENSG00000135914|control|control|control (ssRNA)
RNA: GGGAGUUCUACAGUCCGACGAUCAAGAAUAUCUAAUUUUCCUAAUUUGGACAAGAUUAUUCCAUGAGGAAAAUAAUUUUAUAUAGCUACAAAUGAAAACAAUCCAGCACUCUGGUUAAAUUUUAAGGUAUUCGAAUGAAAUAACAACAGAGGAUUGAGCAUCA
B4: chr5:113594843:113594944:+|3pUTR|ENSG00000047188|msi1|FALSE|bound_elsewhere (ssRNA)
RNA: GGGAGUUCUACAGUCCGACGAUCCAACAUAAAAUCUUGAGAACCUUCUACUUUCUCUGGGAAAGCAUUAUAUAGUGGUGCAUUAGUUUAGAAAGUCAGCUAUGAUUUUGCCUAUAGUUCUAGUUAUUAGCUUUGGGGUUUUCUCAACAGAGGAUUGAGCAUCA
B5: chr3:49657245:49657349:+|CDS|ENSG00000164061|unk|total|mutant (ssRNA)
RNA: GGGAGUUCUACAGUCCGACGAUCCAGCCGCCGUGGCAUCAAGAAGCGGCACUCCAUGCCACGCCUGCGGGAUGCCUGUGAGCCCGAGUCUGGGACUGAGCCCUGUGUGGUCAGGAGGAUUGCCGACAGCAGCGUGCAGACAGACAACAGAGGAUUGAGCAUCA
B6: chr1:193014253:193014354:-|3pUTR|ENSG00000116750|unk|total|mutant (ssRNA)
RNA: GGGAGUUCUACAGUCCGACGAUCUUAACCGGUAUAAGGAUUUUUCUUAUUAAUCUAAUAAAAUUCCUUAACCGGAAUUUCCACCGCUUAAGAGUGGUUUAUUUUAUCUGCAUCUUCUUUGGUGAUUGCAAAUCCCUUGUGAUACAACAGAGGAUUGAGCAUCA
B7: chr1:45660322:45660423:-|5pUTR|ENSG00000159592|unk|FALSE|unique (ssRNA)
RNA: GGGAGUUCUACAGUCCGACGAUCUCCCCUUCCCCCCUUCCCCUUUUCCCCUUUCCCCUUUUGGAAACGUGUCAGGAACCAAAUAGUUUAAGAUGAGCAGUUGAGGGGACUGAGAGAGUGAUCGACACAGAACCUGGCUUCUUCCAACAGAGGAUUGAGCAUCA
B8: ENSG00000070961:be:win_3901|3pUTR|ENSG00000070961|bound_else_gene|NA|bound_elsewhere_windowed (ssRNA)
RNA: GGGAGUUCUACAGUCCGACGAUCAAGUGACCUGUGGAUCAUCAGUAGUACCCAAGCAUGGUCCUGAACAGUGUAUUAGCAGAGCUUUAGUUUAUCUCAGUCCUGGAUGGGAGAGAGAGGGAGGAGUAAAACUGGGCAAGACAACAACAGAGGAUUGAGCAUCA
B9: chr11:95167508:95167609:-|3pUTR|ENSG00000149212|unk|FALSE|unique (ssRNA)
RNA: GGGAGUUCUACAGUCCGACGAUCAAUAAUGGAGACUGAAUGAGGCGGUUUGUAUUAAAUUAUAUGCCAUGAAGUGUUCAUUUUAGCUUUAACCUAAUUAUGACUGUACCACCAUGAAGUACAGAAUGAAAAAUUAUAUAUAUGCAACAGAGGAUUGAGCAUCA
B10: chr8:80500255:80500365:+|CDS|ENSG00000205189|unk|FALSE|unique (ssRNA)
RNA: GGGAGUUCUACAGUCCGACGAUCGAAAAACCAAACUACAAAAAGAUUUAUUUAUAAUAUUCCACCUAAUAAUGAAACGAAUUUAGAAGAUUGCUCAGUAAUGCAGCCACCUGUUGCCUAUCCAGAAGAAAAUACACUACUCAUCAACAGAGGAUUGAGCAUCA
B11: ENSG00000136451:be:win_3801|3pUTR|ENSG00000136451|bound_else_gene|NA|bound_elsewhere_windowed (ssRNA)
RNA: GGGAGUUCUACAGUCCGACGAUCACCCCUAAGCUAGAAUGUGGUUGUCAGAACCCUGAAAGUAUUAGUUCUAAAAAAAAAAAGAUAUAUACUAGAAGUAAUUGUUUUAUCAAUUCAUUGUAUAAUAAACAGGAGUGAGACUUCCAACAGAGGAUUGAGCAUCA
B12: chr8:30843048:30843149:-|CDS|ENSG00000133863|unk|FALSE|unique (ssRNA)
RNA: GGGAGUUCUACAGUCCGACGAUCGGAUACUAUAAUUGCUUCCAGAAAGUCAGAUCAUCCAAUAAACGAAGCAACAAUUAGCAUAGAAAAUUCUAAAUUUAACAGUAAUUUGCUUGCACACCCAGAUAUUUGUUGUAUUAGUGACAACAGAGGAUUGAGCAUCA
B13: chr2:42328916:42329027:+|CDS|ENSG00000143924|unk|total|mutant (ssRNA)
RNA: GGGAGUUCUACAGUCCGACGAUCAGAAGGAUCUGAUGGGACAGAUAUCAAUGCACUGGUGCGAUCCCACAACCGAAAGGUGACCGCUGUUGCCGAUGACUUUUGUAAAGUCCAUCUGUUUCAGUAUCCCUGCUCCAAAGCAAACAACAGAGGAUUGAGCAUCA
B14: chr6:52279506:52279615:-|CDS|ENSG00000112118|unk|total|mutant (ssRNA)
RNA: GGGAGUUCUACAGUCCGACGAUCUGAGUGUGGCAUUUUUAAGACAGGACGGAGAUCACUCUGUCCCUCUGUGUGCCUUUUUCCCGGAUGAGGAGAACAAUCCCCUUGAGACAGAAUAUGGCCUUUCUGUCUACAAGGAUCACCCAACAGAGGAUUGAGCAUCA

Biological target: T1, UNK ZnF1-6 (called full-length)
Assay: nsRBNS (natural sequence RNA bind-n-seq); RBNS binding buffer (assumed for nsRBNS): 25 mM Tris pH 7.5, 150 mM KCl, 3 mM MgCl2, 0.01% Triton X-100, 500 ug/ml BSA, 20 U/ml SUPERase-In, 4 C; UNK is unkempt and MSI1 is Musashi-1; names of the RNAs are library labels; protein concentration not given here; high values mean tight binding

Row | Binder | binding signal [enrichment R]
1 | B1 | 0.975
2 | B2 | 0.695
3 | B3 | 1.88
4 | B4 | 5.33
5 | B5 | 0.785
6 | B6 | 0.372
7 | B7 | 0.765
8 | B8 | 1.72
9 | B9 | 8.52
10 | B10 | 9.28
11 | B11 | 2.41
12 | B12 | 14.2
13 | B13 | 0.381
14 | B14 | 0.393
